# Test results taken from the supplement of paper PMC11732987, “Enantioselective OTUD7B fragment discovery through chemoproteomics screening and high-throughput optimisation” (Communications Chemistry, 2025).
# Unmarked numbers belong to inactive results.
# Legend:
# Assay in all cases: log2 ratio of Biotin-Ahx-Ub-VS probe labelling (fragment/DMSO); higher = less target engagement (more negative = stronger competition), active = hit call of the paper (q ≤ 0.05, log2 ratio ≤ -1)
# Settings in all cases: compound concentration: 200 uM; treatment time: 3 h
# [1] = molecular target: USP9X (UniProt Q93008)
# Outline: (§1)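 HEK293T lysate, 495 µg per sample in Tris/CHAPS/IGEPAL buffer with protease inhibitors, was treated in triplicate with fragment at 200 µM or vehicle for 3 h and then with Biotin-Ahx-Ub-VS at 0.5 µM final for 1 h. Labelled DUBs were NeutrAvidin-enriched, digested with LysC and trypsin, and run by diaPASEF LC-MS/MS. Spectronaut label-free quantities were global-median-normalised, and values are average log2 fragment/vehicle ratios by unpaired t-test on proteins with ≥2 unique peptides.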
# [2] = molecular target: UniProt O00487
# Outline: as §1
# [3] = molecular target: UniProt O00507
# Outline: as §1
# [4] = molecular target: UniProt P51784
# Outline: as §1
# [5] = molecular target: T1, UniProt Q5T2D3
# T1 sequence (whole entry): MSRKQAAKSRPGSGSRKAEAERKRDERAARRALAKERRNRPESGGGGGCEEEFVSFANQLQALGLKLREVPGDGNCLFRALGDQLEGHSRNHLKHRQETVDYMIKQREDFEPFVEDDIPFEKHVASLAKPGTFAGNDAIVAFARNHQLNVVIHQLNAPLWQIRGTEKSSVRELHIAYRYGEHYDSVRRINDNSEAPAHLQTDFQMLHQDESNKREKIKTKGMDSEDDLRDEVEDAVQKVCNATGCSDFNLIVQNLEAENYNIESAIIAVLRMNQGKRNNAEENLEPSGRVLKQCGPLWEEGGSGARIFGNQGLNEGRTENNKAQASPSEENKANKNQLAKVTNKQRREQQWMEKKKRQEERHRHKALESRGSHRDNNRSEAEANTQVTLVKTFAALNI
# Outline: as §1
# [6] = molecular target: T2, UniProt Q8TE49
# T2 sequence (whole entry): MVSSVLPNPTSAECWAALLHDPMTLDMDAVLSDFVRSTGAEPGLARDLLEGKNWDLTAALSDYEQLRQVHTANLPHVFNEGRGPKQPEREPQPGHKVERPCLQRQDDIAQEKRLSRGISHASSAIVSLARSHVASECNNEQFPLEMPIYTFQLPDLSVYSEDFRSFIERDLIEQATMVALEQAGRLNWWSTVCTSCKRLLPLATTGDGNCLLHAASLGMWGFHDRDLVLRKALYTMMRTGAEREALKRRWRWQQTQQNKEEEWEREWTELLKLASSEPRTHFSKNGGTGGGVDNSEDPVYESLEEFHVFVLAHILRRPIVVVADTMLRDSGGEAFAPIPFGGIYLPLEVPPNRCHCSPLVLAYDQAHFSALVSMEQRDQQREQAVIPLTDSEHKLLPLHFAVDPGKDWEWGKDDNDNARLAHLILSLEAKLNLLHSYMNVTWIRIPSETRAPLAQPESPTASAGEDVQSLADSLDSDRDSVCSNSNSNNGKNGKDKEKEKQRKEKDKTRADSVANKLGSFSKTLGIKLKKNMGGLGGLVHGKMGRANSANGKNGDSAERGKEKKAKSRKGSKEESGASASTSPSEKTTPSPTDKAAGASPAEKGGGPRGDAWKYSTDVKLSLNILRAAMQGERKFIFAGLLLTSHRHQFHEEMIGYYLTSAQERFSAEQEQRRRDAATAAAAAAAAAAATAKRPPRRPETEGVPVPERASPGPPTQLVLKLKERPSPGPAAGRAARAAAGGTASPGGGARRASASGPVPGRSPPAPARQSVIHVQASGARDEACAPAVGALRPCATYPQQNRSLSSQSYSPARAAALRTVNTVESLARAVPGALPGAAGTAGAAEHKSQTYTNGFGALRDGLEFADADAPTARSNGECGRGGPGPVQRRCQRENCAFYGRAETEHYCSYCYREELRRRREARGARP
# Outline: as §1
# [7] = molecular target: T3, UniProt Q9P2H5
# T3 sequence (whole entry): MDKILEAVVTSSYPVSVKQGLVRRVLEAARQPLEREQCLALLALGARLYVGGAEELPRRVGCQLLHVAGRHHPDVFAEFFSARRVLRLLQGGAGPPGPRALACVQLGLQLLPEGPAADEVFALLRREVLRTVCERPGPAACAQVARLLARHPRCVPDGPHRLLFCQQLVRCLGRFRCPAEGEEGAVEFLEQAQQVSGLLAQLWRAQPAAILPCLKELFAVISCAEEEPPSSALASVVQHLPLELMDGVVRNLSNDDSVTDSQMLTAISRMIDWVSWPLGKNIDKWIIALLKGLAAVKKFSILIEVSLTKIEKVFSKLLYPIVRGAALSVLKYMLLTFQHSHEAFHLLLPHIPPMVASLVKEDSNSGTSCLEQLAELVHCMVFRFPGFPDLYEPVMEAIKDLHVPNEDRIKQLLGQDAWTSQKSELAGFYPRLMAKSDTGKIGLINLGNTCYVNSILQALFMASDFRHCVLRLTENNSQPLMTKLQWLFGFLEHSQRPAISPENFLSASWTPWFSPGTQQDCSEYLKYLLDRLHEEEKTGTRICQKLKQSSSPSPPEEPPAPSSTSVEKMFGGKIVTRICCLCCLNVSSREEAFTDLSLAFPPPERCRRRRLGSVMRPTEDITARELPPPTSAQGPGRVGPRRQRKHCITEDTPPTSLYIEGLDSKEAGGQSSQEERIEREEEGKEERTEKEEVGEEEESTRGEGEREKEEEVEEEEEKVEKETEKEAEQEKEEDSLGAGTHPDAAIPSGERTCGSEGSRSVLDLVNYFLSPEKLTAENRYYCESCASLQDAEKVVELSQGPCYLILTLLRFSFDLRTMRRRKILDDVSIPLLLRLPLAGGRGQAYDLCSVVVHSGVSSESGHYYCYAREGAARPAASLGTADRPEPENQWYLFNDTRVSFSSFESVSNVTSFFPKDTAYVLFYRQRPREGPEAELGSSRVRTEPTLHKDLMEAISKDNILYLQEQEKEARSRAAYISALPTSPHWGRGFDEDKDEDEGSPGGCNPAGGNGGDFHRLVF
# Outline: as §1
# [8] = molecular target: T4, UniProt Q9UGI0
# T4 sequence (whole entry): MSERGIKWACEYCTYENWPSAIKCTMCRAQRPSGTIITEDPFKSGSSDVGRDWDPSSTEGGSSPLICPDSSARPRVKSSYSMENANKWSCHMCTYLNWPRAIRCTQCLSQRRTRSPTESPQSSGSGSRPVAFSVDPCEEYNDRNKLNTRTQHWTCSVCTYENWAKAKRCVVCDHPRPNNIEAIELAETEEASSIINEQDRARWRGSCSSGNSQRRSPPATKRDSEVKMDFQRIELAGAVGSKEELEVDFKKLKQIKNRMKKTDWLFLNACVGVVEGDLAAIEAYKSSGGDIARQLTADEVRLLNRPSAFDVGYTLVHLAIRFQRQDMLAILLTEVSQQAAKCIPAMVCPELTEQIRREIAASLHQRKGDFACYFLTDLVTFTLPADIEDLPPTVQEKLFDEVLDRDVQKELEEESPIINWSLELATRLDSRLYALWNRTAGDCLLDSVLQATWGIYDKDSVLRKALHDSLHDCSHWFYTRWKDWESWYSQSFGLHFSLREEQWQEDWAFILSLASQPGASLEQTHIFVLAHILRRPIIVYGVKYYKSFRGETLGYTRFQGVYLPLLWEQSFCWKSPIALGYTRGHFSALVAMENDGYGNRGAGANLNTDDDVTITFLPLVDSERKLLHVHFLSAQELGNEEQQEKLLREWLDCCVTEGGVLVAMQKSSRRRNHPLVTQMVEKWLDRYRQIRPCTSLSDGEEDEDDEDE
# Outline: as §1
# [9] = molecular target: T5, YOD1 (UniProt Q5VVQ6)
# T5 sequence (whole entry): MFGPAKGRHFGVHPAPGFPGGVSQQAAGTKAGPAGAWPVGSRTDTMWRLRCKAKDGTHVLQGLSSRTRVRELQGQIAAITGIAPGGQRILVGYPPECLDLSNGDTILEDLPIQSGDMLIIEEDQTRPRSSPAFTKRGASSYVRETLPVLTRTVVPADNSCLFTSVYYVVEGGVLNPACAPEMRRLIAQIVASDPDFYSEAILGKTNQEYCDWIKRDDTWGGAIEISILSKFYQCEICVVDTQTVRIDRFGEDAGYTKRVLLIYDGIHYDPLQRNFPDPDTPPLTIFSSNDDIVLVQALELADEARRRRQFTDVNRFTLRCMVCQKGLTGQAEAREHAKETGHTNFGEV
# Outline: as §1
# Chain of UniProt O00487 (O00487 whole entry): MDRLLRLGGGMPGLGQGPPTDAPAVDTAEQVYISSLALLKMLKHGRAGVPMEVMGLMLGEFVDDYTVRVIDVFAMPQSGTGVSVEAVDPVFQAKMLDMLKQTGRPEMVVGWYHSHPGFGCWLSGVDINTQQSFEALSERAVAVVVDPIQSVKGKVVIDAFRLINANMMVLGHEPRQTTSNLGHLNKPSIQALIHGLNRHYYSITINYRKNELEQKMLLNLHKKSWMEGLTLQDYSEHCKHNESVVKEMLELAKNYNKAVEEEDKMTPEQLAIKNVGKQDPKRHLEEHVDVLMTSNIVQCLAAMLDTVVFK
# Chain of UniProt O00507 (O00507 whole entry): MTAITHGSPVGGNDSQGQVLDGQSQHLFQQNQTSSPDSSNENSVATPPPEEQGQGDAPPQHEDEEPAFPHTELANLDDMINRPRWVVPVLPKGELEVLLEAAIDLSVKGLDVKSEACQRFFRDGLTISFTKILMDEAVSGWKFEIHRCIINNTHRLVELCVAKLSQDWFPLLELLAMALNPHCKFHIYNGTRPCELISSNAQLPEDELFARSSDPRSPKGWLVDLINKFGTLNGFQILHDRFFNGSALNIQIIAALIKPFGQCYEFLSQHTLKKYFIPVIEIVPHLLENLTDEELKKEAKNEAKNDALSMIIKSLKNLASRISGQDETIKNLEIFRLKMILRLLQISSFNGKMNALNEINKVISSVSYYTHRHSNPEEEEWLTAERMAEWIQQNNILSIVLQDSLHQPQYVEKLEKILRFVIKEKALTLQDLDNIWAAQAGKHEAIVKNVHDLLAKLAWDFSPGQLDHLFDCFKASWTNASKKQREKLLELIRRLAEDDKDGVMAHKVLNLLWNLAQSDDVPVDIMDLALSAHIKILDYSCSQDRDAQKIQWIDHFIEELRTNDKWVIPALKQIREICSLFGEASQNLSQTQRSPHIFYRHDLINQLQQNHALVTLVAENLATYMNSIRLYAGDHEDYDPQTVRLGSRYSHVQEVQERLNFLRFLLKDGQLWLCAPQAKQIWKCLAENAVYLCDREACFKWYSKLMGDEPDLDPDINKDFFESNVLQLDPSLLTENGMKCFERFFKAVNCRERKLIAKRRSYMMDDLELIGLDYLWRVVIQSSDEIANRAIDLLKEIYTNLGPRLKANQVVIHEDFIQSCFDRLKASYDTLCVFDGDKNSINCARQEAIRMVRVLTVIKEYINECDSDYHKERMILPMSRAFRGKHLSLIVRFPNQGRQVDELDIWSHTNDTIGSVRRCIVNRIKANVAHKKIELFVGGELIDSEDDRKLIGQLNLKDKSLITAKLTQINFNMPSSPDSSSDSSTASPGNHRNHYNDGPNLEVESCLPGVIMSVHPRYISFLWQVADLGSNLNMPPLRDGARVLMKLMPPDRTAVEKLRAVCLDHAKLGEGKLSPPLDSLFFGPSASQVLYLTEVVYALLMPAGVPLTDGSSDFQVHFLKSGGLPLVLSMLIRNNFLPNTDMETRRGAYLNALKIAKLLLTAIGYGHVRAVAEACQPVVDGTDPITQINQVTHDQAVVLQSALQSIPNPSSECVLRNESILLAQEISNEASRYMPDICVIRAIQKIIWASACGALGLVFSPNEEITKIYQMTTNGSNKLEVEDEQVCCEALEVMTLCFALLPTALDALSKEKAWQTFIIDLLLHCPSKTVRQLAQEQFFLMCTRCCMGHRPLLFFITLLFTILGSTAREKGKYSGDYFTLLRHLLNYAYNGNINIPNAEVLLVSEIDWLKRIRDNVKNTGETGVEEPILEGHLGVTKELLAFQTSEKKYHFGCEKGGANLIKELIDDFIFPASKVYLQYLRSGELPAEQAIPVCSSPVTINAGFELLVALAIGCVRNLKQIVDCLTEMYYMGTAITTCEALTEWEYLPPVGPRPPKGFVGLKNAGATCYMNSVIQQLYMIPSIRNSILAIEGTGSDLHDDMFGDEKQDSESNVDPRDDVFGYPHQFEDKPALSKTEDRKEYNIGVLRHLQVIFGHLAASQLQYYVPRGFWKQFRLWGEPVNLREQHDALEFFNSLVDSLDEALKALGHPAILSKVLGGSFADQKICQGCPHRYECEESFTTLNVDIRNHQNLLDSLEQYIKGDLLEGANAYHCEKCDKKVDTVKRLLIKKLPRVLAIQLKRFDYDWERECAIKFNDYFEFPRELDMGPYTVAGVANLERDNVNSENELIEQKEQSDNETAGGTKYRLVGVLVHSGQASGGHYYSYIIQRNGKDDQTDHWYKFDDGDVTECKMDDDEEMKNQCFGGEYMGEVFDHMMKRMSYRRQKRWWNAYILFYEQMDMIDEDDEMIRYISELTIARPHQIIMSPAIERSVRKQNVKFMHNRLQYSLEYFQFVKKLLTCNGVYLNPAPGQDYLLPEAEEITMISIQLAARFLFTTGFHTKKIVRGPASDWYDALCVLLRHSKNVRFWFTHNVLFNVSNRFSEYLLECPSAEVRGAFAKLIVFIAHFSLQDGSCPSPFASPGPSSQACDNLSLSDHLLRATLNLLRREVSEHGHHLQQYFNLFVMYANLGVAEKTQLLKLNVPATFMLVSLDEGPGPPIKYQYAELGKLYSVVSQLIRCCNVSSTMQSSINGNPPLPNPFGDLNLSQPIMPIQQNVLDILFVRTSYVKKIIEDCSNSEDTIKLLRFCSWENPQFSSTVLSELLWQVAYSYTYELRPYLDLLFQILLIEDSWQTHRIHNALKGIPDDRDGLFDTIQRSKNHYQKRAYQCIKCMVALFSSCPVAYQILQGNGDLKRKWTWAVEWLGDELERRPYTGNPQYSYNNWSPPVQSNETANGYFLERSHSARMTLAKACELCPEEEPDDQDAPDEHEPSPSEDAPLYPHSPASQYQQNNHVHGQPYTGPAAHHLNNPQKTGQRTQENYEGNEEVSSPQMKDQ
# Chain of UniProt P51784 (P51784 whole entry): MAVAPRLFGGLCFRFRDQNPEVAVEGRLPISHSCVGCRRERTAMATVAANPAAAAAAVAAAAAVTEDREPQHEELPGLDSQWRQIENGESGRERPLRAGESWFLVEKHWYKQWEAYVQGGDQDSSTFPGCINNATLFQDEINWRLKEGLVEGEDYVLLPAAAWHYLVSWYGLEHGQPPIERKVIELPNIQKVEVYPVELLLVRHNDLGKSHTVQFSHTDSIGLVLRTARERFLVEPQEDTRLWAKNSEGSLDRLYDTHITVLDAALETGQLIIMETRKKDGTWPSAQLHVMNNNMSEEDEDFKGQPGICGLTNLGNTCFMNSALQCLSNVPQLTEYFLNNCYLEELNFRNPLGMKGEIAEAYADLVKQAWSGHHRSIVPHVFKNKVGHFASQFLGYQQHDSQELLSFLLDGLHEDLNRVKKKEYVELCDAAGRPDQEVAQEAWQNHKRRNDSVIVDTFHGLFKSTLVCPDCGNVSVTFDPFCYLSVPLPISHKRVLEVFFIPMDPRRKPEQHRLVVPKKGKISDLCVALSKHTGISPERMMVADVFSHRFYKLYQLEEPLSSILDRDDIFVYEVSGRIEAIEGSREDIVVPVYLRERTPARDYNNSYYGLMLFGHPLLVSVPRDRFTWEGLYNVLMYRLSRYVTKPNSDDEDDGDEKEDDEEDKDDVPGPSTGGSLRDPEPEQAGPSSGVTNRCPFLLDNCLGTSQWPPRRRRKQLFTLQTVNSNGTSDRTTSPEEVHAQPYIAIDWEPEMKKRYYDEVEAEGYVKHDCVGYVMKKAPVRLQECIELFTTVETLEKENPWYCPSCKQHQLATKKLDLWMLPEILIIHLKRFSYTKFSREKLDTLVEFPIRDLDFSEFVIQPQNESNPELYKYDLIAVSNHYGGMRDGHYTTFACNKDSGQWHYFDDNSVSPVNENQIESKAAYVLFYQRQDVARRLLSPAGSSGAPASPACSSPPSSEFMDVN
compound,measurement,setting,value
COc1cccc(CN(C)C(=O)CCl)c1,log2 ratio of Biotin-Ahx-Ub-VS probe labelling,[1],0.0455
same,log2 ratio of Biotin-Ahx-Ub-VS probe labelling,[2],0.0127
same,log2 ratio of Biotin-Ahx-Ub-VS probe labelling,[3],-0.462
same,log2 ratio of Biotin-Ahx-Ub-VS probe labelling,[4],-0.179
same,log2 ratio of Biotin-Ahx-Ub-VS probe labelling,[5],-0.0411
same,log2 ratio of Biotin-Ahx-Ub-VS probe labelling,[6],-0.149
same,log2 ratio of Biotin-Ahx-Ub-VS probe labelling,[7],0.258
same,log2 ratio of Biotin-Ahx-Ub-VS probe labelling,[8],-1.23 (active)
same,log2 ratio of Biotin-Ahx-Ub-VS probe labelling,[9],0.0172
